Assay outcomes as filed in PubChem.
Compounds with a hit are over-represented: about 12% of the library has one in this group of screens.
G9a block: G9a (human) methyltransferase inhibition | Q96KQ7 | actives 8.8% (n = 350,000) | AID 504332 | G9a H3K9 monomethylation, AlphaScreen, 2 h | Potency, µM (titrated, usually from 102 µM), without a hit: top-dose activity, negative = inhibition, actives largely listed as inhibitors; further: on the % scale 0 is the no-effect control and ±100 the full control effect; nearly all actives have a fitted effect of over 75% in size
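Chemiluminescent proximity detection of H3K9 monomethylation, read after 10 min bead incubation in the dark. Reaction: 20 nM G9a, 500 nM biotin-H3K9 peptide, 20 uM SAM cofactor, 2 h, room temperature, following 15 min enzyme-compound preincubation.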
JMJD2A Tudor inh: blocks the human JMJD2A Tudor domain | actives 4.4% (n = 390,000) | Potency, µM (series often up to 114 µM), for the others: top-dose activity change, negative = inhibition, most hits filed as inhibitors | AID 504339 | AlphaScreen JMJD2A-Tudor / H3K4me3 peptide binding; further: on the % scale 0 is the no-effect control and ±100 the full control effect; nearly all actives have a fitted effect of over 50% in size
HP1b binding inh: HP1-beta chromodomain-methylated histone interaction inhibition. AID 540317. P83916. AlphaScreen HP1-beta / biotin-H3K9me3 peptide binding. actives 0.56% (n = 390,000). Potency, µM (doses to about 114 µM), inactives show at the highest dose activity change, negative = inhibition, most hits filed as inhibitors; further: nearly all actives have a fitted effect of over 70% in size
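HP1-beta protein (50 nM final) preincubated 30 min at room temperature with biotinylated H3(1-18)K9me3 peptide (50 nM) in PBS pH 7.4, 0.01% Tween-20, then compound added for 30 min. AlphaScreen streptavidin donor/nickel chelate acceptor beads (10 ug/mL final), 30 min dark, luminescence read.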
PLK1 PBD block: PLK1 (human) polo-box domain binding inhibition; actives 2.8% (n = 360,000); P53350; Potency, µM, without a hit: max response, negative = inhibition, actives largely listed as inhibitors; Plk1 PBD binding of FITC phosphopeptide, fluorescence polarization; AID 720504; further: series mostly up to about 57 µM; on the % scale 0 is the no-effect control and ±100 the full control effect; nearly all actives have a fitted effect of over 65% in size
Sfp inh: inhibitors of Bacillus subtilis Sfp phosphopantetheinyl transferase; Q9F4F7; Biochemical Sfp PPTase activity, qHTS; Potency, µM, without a hit: largest response in the series, negative = inhibition, hits mostly inhibitors; actives 3.5% (n = 310,000);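 further: the enzyme is Sfp with the accession as filed and its product quenches rhodamine fluorescence; 0% = enzyme reaction without inhibitor and -100% = no enzyme wells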
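Fluorescence-quenching assay: 15 nM Sfp-PPTase preincubated 15 min at room temperature with compound, then 5 uM rhodamine-CoA and 12.5 uM BHQ-2-labelled YbbR peptide added. Fluorescence (ex 525/em 598 nm) read at start and after 30 min; difference gives rate.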
BAZ2B block: blocks human BAZ2B. AlphaScreen BAZ2B-H3K14Ac peptide displacement. Potency, µM (doses to about 114 µM), for the others: at the highest dose activity change, negative = inhibition, most hits filed as inhibitors. actives 4.4% (n = 360,000). AID 504333; further: on the % scale 0 is the no-effect control and ±100 the full control effect; nearly all actives have a fitted effect of over 60% in size
Target sequence (Q9UIF8 whole entry, looked up): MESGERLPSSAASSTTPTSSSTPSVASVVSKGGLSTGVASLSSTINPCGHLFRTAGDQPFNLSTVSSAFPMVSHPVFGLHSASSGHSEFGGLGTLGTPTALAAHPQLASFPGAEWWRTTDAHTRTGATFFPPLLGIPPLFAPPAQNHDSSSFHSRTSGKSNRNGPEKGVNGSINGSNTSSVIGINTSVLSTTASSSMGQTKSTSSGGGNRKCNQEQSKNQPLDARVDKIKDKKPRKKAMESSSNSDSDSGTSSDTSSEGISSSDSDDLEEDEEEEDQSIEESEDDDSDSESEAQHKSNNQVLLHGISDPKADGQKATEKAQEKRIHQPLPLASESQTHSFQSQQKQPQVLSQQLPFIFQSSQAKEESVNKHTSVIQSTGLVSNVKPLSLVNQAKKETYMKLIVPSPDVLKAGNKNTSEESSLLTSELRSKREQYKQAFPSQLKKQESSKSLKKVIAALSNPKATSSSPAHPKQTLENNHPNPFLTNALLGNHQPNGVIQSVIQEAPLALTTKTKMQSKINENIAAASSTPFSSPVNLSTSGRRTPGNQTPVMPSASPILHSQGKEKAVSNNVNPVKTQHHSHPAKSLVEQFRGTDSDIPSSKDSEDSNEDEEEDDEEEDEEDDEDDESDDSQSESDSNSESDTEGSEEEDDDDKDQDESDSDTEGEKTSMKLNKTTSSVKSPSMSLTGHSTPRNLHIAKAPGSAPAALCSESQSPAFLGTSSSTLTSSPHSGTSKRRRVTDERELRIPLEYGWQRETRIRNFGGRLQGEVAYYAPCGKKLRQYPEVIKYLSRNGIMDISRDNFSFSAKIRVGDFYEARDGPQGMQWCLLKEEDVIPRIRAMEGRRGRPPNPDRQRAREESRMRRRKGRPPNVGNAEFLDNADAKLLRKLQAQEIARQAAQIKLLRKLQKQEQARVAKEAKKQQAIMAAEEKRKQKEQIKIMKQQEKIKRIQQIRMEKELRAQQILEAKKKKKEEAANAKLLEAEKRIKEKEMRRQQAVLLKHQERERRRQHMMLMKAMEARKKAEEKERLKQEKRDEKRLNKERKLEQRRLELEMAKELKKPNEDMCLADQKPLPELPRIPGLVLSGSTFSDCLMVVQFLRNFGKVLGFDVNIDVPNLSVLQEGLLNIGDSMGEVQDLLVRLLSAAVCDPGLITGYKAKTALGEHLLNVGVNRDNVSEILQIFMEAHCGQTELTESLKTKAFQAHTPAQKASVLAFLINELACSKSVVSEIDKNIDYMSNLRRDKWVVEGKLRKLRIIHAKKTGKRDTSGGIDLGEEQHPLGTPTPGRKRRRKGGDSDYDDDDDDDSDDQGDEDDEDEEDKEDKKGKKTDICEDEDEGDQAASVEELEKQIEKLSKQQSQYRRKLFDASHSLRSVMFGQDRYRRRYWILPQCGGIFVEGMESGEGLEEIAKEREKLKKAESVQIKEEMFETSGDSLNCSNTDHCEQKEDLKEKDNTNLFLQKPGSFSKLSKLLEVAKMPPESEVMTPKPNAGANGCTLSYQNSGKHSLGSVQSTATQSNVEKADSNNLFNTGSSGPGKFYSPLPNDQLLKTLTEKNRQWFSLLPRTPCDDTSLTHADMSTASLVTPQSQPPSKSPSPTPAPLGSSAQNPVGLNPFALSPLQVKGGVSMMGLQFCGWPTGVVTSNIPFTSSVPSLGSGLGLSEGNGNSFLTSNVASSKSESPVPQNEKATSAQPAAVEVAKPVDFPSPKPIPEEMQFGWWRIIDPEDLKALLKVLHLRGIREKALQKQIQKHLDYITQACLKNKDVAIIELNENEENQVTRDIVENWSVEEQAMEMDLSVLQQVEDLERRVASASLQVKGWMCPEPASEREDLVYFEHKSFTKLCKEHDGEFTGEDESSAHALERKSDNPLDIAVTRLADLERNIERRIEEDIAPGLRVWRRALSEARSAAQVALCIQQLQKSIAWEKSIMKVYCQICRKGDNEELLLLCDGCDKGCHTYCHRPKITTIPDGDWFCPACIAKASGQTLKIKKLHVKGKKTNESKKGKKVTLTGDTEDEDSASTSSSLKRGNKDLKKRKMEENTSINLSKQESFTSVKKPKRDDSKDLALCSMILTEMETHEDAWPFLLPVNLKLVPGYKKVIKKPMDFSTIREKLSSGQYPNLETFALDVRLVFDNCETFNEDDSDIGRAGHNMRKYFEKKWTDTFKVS
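In this displacement format the biotinylated H3(5-23) peptide acetylated at Lys14 serves as ligand at 50 nM, with BAZ2B at 50 nM in PBS pH 7.4 containing 0.01% Tween-20. Donor and acceptor beads are 10 ug/mL final.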
* marks the source's active call; other numbers are inactive results; ? = inconclusive; nt = no result given; ! = not confirmed by another sample; [ ] = dose if it differs, or a comment. The call rests on the fitted dose curve; in most records, active means well fitted curve in the direction sought with a large enough effect; inconclusive means small, poorly fitted or top-dose-only effect, or another doubt; inactive means no such curve, though single readings can be large; an effect the other way counts as inactive or inconclusive. Potency means the concentration at half of the fitted maximal effect.

SMILES | G9a block | JMJD2A Tudor inh | HP1b binding inh | PLK1 PBD block | Sfp inh | BAZ2B block
O=C(O)c1ccc(N/N=C/c2cc3cc4c(cc3nc2Cl)OCCO4)cc1 | ? | -29% | 10% | -16% | 3% | 79µM*
COc1ccc(NS(=O)(=O)c2ccc(-n3cnnn3)cc2)cc1OC | ? | -4% | 20%[57 µM] | 3% | 8% | -3%
O=C(Nc1ccc(F)cc1)Nc1csc2c1CCCC2 | -1%[59 µM] | -11% | 47% | nt | nt | -1%
COc1ccc(C2=C/C(=C\c3ccc(OC(C)=O)cc3)C(=O)O2)cc1 | -13%[59 µM] | 3% | 75% | -10% | -5% | -9%
CC(C)(C)NC(=O)C(c1ccncc1)N(C(=O)Cn1nnc(-c2ccc(F)cc2)n1)c1ccc(F)cc1 (centres undefined) | 3%[12.7 µM] | -11% | 19% | -16% | -2% | -4%
COc1cccc(NC(=O)Nc2ccccc2SC)c1 | 6% | -32% | 13% | 19µM* | -11% | -19%
CC(=O)N=c1sc2nc3ccccc3nc2n1N(C(C)=O)C(C)=O | ? | 7.9µM* | ? | ? | 45µM* | 50µM*
O=C(O)/C(=C\c1ccc(Cl)cc1)c1ccc(S(=O)(=O)N2CCCC2)s1 | ? | -24% | 7% | -3% | nt | ?
C=CCNCCOCCOc1ccc(Cl)cc1C(C)(C)C | 8.9µM* | 2µM* | -45% | 2% | -72% | 50µM*
O=C(c1cc(C(F)(F)F)cc(C(F)(F)F)c1)N1CCC2(CC1)CN(c1ncccn1)C2 | 0%[12.7 µM] | nt | nt | nt | 0% | nt
O=C(N/N=C/C=C\c1ccco1)c1ccccn1 | 35µM* | 79µM* | ? | ? | 20µM* | 56µM*
Cc1ccc(CNC(=O)C(=O)NCC2OCCN2S(=O)(=O)c2ccc(Cl)cc2)cc1 (centres undefined) | nt | -6% | 19% | 2% | nt | nt
CCOC(=O)C1(C)C=C(Nc2ccc(OC)cc2)C(=O)N1c1ccc(OC)cc1 (centres undefined) | 19%[59 µM] | -3% | 27% | 2% | -3% | 16%
Cc1cc(C)c2c(=O)n(CC(=O)NCCCN3CCOCC3)sc2n1 | 1.3µM* | 1.1µM* | 3.2µM* | 1.5µM* | 1.3µM* | ?
c1ccc2c(c1)ccn2CCCN1CCCCC1 | nt | -19% | 20% | 1% | nt | nt
CCn1c(CC(=O)Nc2cccc(OC)c2)nnc1SCC(=O)Nc1nccs1 | 56µM* | -10% | 24% | -7% | 0% | 8%
Cc1ccc(C2c3c(oc4ccccc4c3=O)C(=O)N2c2nnc(C(C)C)s2)o1 (centres undefined) | 50µM* | -15% | 45% | -3% | -6% | 2%
O=C(Nc1nnc(SCc2ccc(F)cc2)s1)c1ccccn1 | 50µM* | 28µM* | 65% | -8% | 2% | 25µM*
CCOc1ccc(C2C(=O)N(C3CCCCC3)CC(=O)N2CCc2ccccc2)cc1OC (centres undefined) | 5%[59 µM] | -21% | 19% | nt | nt | -5%
COc1cc2c(cc1OC)C1(CCCC1)CNC2c1ccc([N+](=O)[O-])cc1 (centres undefined) | 35µM* | -27% | -5% | 1% | 5% | ?
CNC(=O)COc1coc(CN2CCN(c3ccccc3OC)CC2)cc1=O | -6% | -17% | 18% | -13% | 14% | -4%
Cc1cc(Cl)c(OCCOCCN2CCN(C)CC2)c(Br)c1 | ? | 7.9µM* | ? | 2% | ? | 50µM*
Cc1nc(N)sc1C(=O)N1N=N1 | 8.9µM* | ? | 6% | ? | -27% | -14%
C/C(=C\CNc1ncnc2c1ncn2[C@@H]1O[C@H](CO)[C@@H](O)[C@H]1O)CO | 31%[59 µM] | nt | nt | nt | -5% | nt
CCN(CC)c1ccc(NC(=O)c2ccccc2Br)cc1S(=O)(=O)Nc1ccccc1OC | 1.3µM* | 18µM* | 6.3µM* | 1.5µM* | 3.2µM* | ?
SMILES | G9a block | JMJD2A Tudor inh | HP1b binding inh | PLK1 PBD block | Sfp inh | BAZ2B block
COc1ccccc1N1C(=O)CC(Sc2nccc(C)n2)C1=O (centres undefined) | -5%[2.33 µM] | -7% | 53% | -3% | -4% | 7%
CCOC(=O)C1CCN(C(c2ccccn2)c2c(C)[nH]c3ccccc23)CC1 (centres undefined) | 1.4µM* | ? | ? | 12µM* | ? | -12%
CC(=O)Nc1ccc(S(=O)(=O)NN=Cc2ccc(Cl)c(Cl)c2)cc1 | nt | -31% | -7% | -24% | nt | nt
C=CS(=O)(=O)c1sc(Cl)c(N2CCOCC2)c1[N+](=O)[O-] | 8.9µM* | 79µM* | ? | 0.53µM* | 22µM* | ?
O=C(Nc1ccc(Nc2ccncc2)cc1)c1ccc(Nc2ccnc3ccc([N+](=O)[O-])cc23)cc1 | nt | 100µM* | -28% | 0% | 9% | -19%
Cc1ccc(S(=O)(=O)CCC(=O)Nc2nnc(-c3cccs3)o2)cc1 | -29% | 11µM* | 36% | -5% | nt | ?
CC(=O)OCC1(C)CN(c2ccccc2)N(C(=O)c2ccc(C(C)(C)C)cc2)C1=O (centres undefined) | 40µM* | -18% | 63% | -6% | -11% | -24%
CC(C)CCNC(=O)CCn1nc(-c2ccc(Cl)cc2)ccc1=O | -7% | 14% | 25% | 4% | 7% | -16%
Cc1cc(C(=O)Nc2ncn[nH]2)ccc1[N+](=O)[O-] | -7%[59 µM] | -24% | 54% | 1% | 0% | 50µM*
O=c1cc(CN2CCN(c3ccccn3)CC2)nc2sccn12 | -41% | -23% | 6% | -17% | 9% | -21%
O=C1NC(=O)C(c2ccccc2[N+](=O)[O-])=C1Nc1ccc(O)c(Cl)c1 | 1.5µM* | ? | -4% | -15% | 56µM*! | 50µM*
Cc1ccc(Nc2c3c(nc4ccccc24)CCC3)cc1F | -25%[59 µM] | -24% | 32% | nt | nt | -27%
Cc1cccc(NC(=O)CC2SC(=O)N(c3ccccc3)C2=O)c1 (centres undefined) | ? | -35% | -9% | 15µM* | -25% | -37%
Cc1ccc(S(=O)(=O)N2[C@H](CC(=O)OCc3ccccc3)OC[C@@H]2C)cc1 | nt | nt | nt | -4% | nt | nt
CN(C)S(=O)(=O)c1cccc(N=C2NN=C(c3ccccc3)CS2)c1 | 35µM* | -34% | ? | ? | 10% | -5%
COc1ccc(/C=N/NC(=O)COc2ccc3ccccc3c2)c(C(=O)O)c1OC | -6%[59 µM] | 50µM* | 20% | 27µM* | 14% | -11%
CCCOc1ccc(C(=O)NNC(=S)NC(=O)CC)cc1 | 8.9µM* | 32µM* | 21% | -8% | -26% | 14%[57.1 µM]
O=C(NCCC(=O)N1CCCC(C(F)(F)F)C1)c1ccccc1Cl (centres undefined) | 73% | -7% | 47% | -1% | 23% | ?
CC(C)CNc1oc(-c2ccccc2Cl)nc1C#N | 40µM* | -22% | ? | -20% | -11% | ?
